From PubChem BioAssay (NCATS) come the findings set out here.

Where “and” joins values, the source holds several entries; their conditions need not be identical. Identical values can stand only once. Records with an inconclusive call do not appear. Values without a mark were called inactive. Calls of active or inactive are those of the source. The call rests on the fitted dose curve; in most records, active means well fitted curve in the direction sought with a large enough effect; inconclusive means small, poorly fitted or top-dose-only effect, or another doubt; inactive means no such curve, though single readings can be large; an effect the other way counts as inactive or inconclusive.

The nature of assay [1]: Viability qHTS for spleen associated tyrosine kinase inhibitor (SYKi) naive MV4-11 cells (AID 1963823). Further: nearly all actives have a fitted effect of over 40% in size. The settings on record: MV4-11 AML viability, CellTiter-Glo luminescence, 72 h; series mostly up to 45 µM. Summed up: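 Read-out: CellTiter-Glo luminescence. Exposure: 72 hr, 37 C, 5% CO2, 95% humidity. Cells: MV4-11 without SYK inhibitor history, 500/well, qHTS format.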
(In general: In qHTS, concentration-response curves come from the screen itself.)

Assay [2] can be described thus: Viability qHTS for spleen associated tyrosine kinase inhibitor (SYKi) drug resistant MV4-11 cells (AID 1963824). Further: nearly all actives have a fitted effect of over 35% in size. The settings on record: SYKi-resistant MV4-11 viability, CellTiter-Glo, 72 h; series mostly up to 45 µM. Summed up: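 CellTiter-Glo luminescence, read 10 min after reagent addition, reports viability after a 72 hr compound exposure. Cells are an MV4-11 line made resistant to SYK inhibition, seeded at 500 per well onto compound-containing plates.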

Assay [3] can be described thus: Quantitative highthroughput screen to assess conditional lethalithy of NOMO1 cells grown in RPMI1640 with dialyzed fetal bovine serum (RPMI+ds) (AID 1963877). Further: nearly all actives have a fitted effect of over 30% in size.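 On Viability: 100% = DMSO control wells and 0% = empty wells.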 Conditions: NOMO1 in RPMI+dialyzed FBS viability, ATP luminescence, 48 h; series mostly up to 45.8 µM. In outline:
(§1)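 Each medium arm—HPLM with 10% dialyzed FBS, or RPMI1640 with 5 mM glucose and 10% untreated or dialyzed FBS—was screened against an 11-point, 3-fold compound titration for 48 h at 37 °C, with CellTiter-Glo luminescence as endpoint.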

Assay [4] in a line: Quantitative highthroughput screen to assess conditional lethalithy of NOMO1 cells grown in Human Plasma-Like Medium with dialyzed fetal bovine serum (HPLM+ds) (AID 1963878). Further: nearly all actives have a fitted effect of over 35% in size.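 On Viability: 100% = DMSO wells and 0% = empty wells on each plate.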 The settings on record: NOMO1 AML cells in HPLM+ds, CellTiter-Glo viability, 48 h; series mostly up to 45.8 µM. In outline:
as §1
(Cellular ATP, detected with luciferase, serves as a proxy for viable cell number.)

Assay [5] in a line: Quantitative highthroughput screen to assess conditional lethalithy of P12 Ichikawa cells grown in Human Plasma-Like Medium with dialyzed fetal bovine serum (HPLM+ds) (AID 1963879). Further: nearly all actives have a fitted effect of over 35% in size. The settings on record: ATP luminescence, 48 h; Potency: viability; series mostly up to 45.8 µM. In outline:
as §1

The nature of assay [6]: Quantitative highthroughput screen to assess conditional lethalithy of P12 Ichikawa cells grown in RPMI1640 with dialyzed fetal bovine serum (RPMI+ds) (AID 1963880). Further: nearly all actives have a fitted effect of over 35% in size.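 On Viability: 100% = DMSO wells and 0% = empty wells on each plate.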 Conditions: ATP luminescence, 48 h; Potency: P12-Ichikawa viability; series mostly up to 45.8 µM. In outline:
as §1

Assay [7] can be described thus: Quantitative highthroughput screen to assess conditional lethalithy of P12 Ichikawa cells grown in RPMI1640 with untreated serum (RPMI+s) (AID 1963881). Further: nearly all actives have a fitted effect of over 35% in size.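 On Viability: 100% = DMSO wells and 0% = empty wells without cells.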 The settings on record: ATP luminescence, 48 h; Potency: viability; series mostly up to 45.8 µM. Summed up: as §1
Assay [8] is described as follows: Quantitative highthroughput screen to assess conditional lethalithy of SEM cells grown in RPMI1640 with unreated serum (RPMI+s) (AID 1963883). Further: nearly all actives have a fitted effect of over 35% in size.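 On Viability: 100% = DMSO wells and 0% = empty wells without cells.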 The settings on record: SEM B-ALL cells, CellTiter-Glo viability, 48 h; series mostly up to 45.8 µM. In outline: as §1
Assay [9] in a line: Quantitative highthroughput screen to assess conditional lethalithy of SEM cells grown in RPMI1640 with dialyzed fetal bovine serum (RPMI+ds) (AID 1963884). Further: nearly all actives have a fitted effect of over 35% in size.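 On Viability: 100% = DMSO control wells and 0% = empty wells without cells.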 The settings on record: SEM B-ALL cells, RPMI+dialyzed FBS, CellTiter-Glo viability, 48 h; series mostly up to 45.8 µM. Summed up: as §1
The nature of assay [10]: Cellular viability qHTS for adrenocortical cancer (ACC) cell line NCI-H295R (AID 1963990). Further: nearly all actives have a fitted effect of over 60% in size.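 On activity change, negative = viability loss: 0% = DMSO only wells and -100% = full killing with cytotoxic reference compound.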 Conditions: CellTiter-Glo ATP luminescence, 48 h; series mostly up to 46.1 µM. In outline: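 Adrenocortical carcinoma cells, suspended at 300 000 cells/mL in serum-free DMEM plus ITS, rested overnight before pin transfer of compound. After two days' incubation, ATP-dependent luminescence was recorded and curve-fitted.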

Assay [11] can be described thus: Cellular viability qHTS for adrenocortical cancer (ACC) cell line SW-13 (AID 1963989). Further: nearly all actives have a fitted effect of over 65% in size.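 On activity (max response): cells grown in serum-free medium with ITS supplement; on the % scale 0 is the no-effect control and ±100 the full control effect.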 Conditions: SW-13 ACC cells viability, CellTiter-Glo, 48 h; activity (max response): stronger effect = lower value. Summed up:
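IC50 and maximal-response values come from four-parameter logistic fits of titration data. SW-13 cells in serum-free medium received compounds (up to 46 uM final) for 48 h before CellTiter-Glo luminescence.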

Assay [12] can be described thus: Quantitative highthroughput screen to assess conditional lethalithy of SEM cells grown in Human Plasma-Like Medium with dialyzed fetal bovine serum (HPLM+ds) (AID 1963882). Further: nearly all actives have a fitted effect of over 35% in size. The settings on record: SEM B-ALL cells in HPLM+ds, CellTiter-Glo viability, 48 h; series mostly up to 45.8 µM. Summed up:
as §1
Potency means the concentration at half of the fitted maximal effect.

`CN(C)c1ccc(C(=C2C=CC(=[N+](C)C)C=C2)c2ccc(N(C)C)cc2)cc1`: the Potency is 0.332 µM (active) in assay [1]; 372 nM (active) in assay [2]; 0.132 µM (active) in [3]; 0.118 µM (active) in assay [4]; 0.264 µM (active) in assay [5]; 0.132 µM (active) in assay [6]. In addition, the Potency in assay [7] is 0.118 µM (active); in assay [8], 0.105 µM (active); in assay [9], 0.0935 µM (active); in assay [10] it was 920 nM (active) and 2.82 µM (active).

In the case of `COc1cc(NCc2ccc3nc(N)nc(N)c3c2C)cc(OC)c1OC`, the Potency in assay [1] is 1.05 µM (active); in assay [2], 42.2 nM (active) and 1.05 µM (active); in assay [3], 10.5 µM (active); in assay [5], 2.35 µM (active); in assay [6], 10.5 µM (active); in [7] it was 18.7 µM (active). For the same molecule, the Potency in assay [11] was 10.3 nM (active) and 1.12 µM (active); in [10] it was 14.6 nM (active) and 2.82 µM (active).

With `O=C(Nc1cn[nH]c1-c1nc2ccc(CN3CCOCC3)cc2[nH]1)NC1CC1`, the Potency in assay [1] was 0.0259 µM (active); in [2] it was 73.1 nM (active) and 51.7 nM (active) and 132 nM (active); in assay [3] it was 18.7 µM (active); in [4], 14.8 µM (active); in assay [12] it was 0.0833 µM (active); in [8] it was 0.0418 µM (active). The Potency in assay [9] is 0.0332 µM (active); in assay [10] it was 20 µM (active).

`O=P(O)(O)C(O)(Cn1ccnc1)P(=O)(O)O`: the viability (% of control) in [1] is 79.2% [at 4.97 µM]. Moreover, the viability, % of control in assay [2] is 89.7% [at 4.97 µM]. Besides, the Potency result in assay [3], in assay [4], in assay [5], in assay [6], in assay [7] and in assay [12] was “inactive” each time. Moreover, the Potency result in assay [8] and in [9] was “inactive” in each case. Also, the activity (max response) in assay [11] is -1.67%. Moreover, in [10], the activity change, negative = viability loss was -3.44% [at 3.81 µM].

`O=C(N[C@@H](c1ccccc1)[C@@H]1CCCCN1)c1cccc(C(F)(F)F)c1Cl`: the Potency was 16.6 µM (active) in assay [1], 16600 nM (active) in [2], 28.2 µM (active) in [11] and 8.91 µM (active) in [10]. Besides, the Potency entry in assay [3], in assay [4] and in [5] was “inactive” in each case.

With `COc1cc2c(cc1OC)CC(=O)N(CCCN(C)C[C@H]1Cc3cc(OC)c(OC)cc31)CC2`, the Potency entry in [1], in [2], in assay [3], in [4], in assay [5] and in assay [6] was “inactive” each time. Also, the Potency entry in assay [7], in assay [12], in assay [8], in assay [9] and in assay [10] was “inactive” throughout. Further, in assay [11], the activity (max response) is 10.3%.

`O=C(NC1CCNCC1)c1[nH]ncc1NC(=O)c1c(Cl)cccc1Cl`: the Potency in [1] is 0.59 µM (active); in assay [2] it was 411 nM (active); in assay [3], 1.18 µM (active); in assay [4], 1.18 µM (active); in assay [5], 1.66 µM (active); in [6] it was 2.35 µM (active). The Potency is 1.48 µM (active) in [7]; 1.05 µM (active) in [12]; 1.32 µM (active) in assay [8]; 1.32 µM (active) in assay [9]; 1.12 µM (active) in assay [11]; 15.8 µM (active) in assay [10].

With `C[C@]12C=CC(=O)C=C1CC[C@@H]1[C@@H]2C(=O)C[C@@]2(C)[C@H]1CC[C@]2(O)C(=O)CO`, the Potency result in assay [1], in [2], in [3], in assay [4], in [5] and in assay [6] was “inactive” in each case. Also, the Potency entry in assay [7], in [12], in assay [9] and in assay [10] was “inactive” in each case. For the same molecule, the activity (max response) in [11] was -14.6% and 1.01%.

Turning to `Cc1nc(-c2ccc(OCC(C)C)c(C#N)c2)sc1C(=O)O`, the Potency entry in [1], in assay [2], in assay [3], in [5], in assay [6] and in [7] was “inactive” throughout. Moreover, the Potency result in assay [12], in [8], in assay [9] and in assay [10] was “inactive” each time. Also, the activity (max response) in [11] is 5.55% and 8.19%.

In the case of `C=CC(=O)Nc1cccc(Oc2nc(Nc3ccc(N4CCN(C)CC4)cc3)ncc2Cl)c1`, the Potency is 0.206 µM (active) in [1]; 517 nM (active) and 525 nM (active) in [2]; 5.9 µM (active) in assay [3]; 2.35 µM (active) in assay [12]; 1.87 µM (active) in [9]; 1.26 µM (active) in assay [11]. Moreover, the Potency in assay [10] is 2.51 µM (active). Also, the Potency entry in assay [4] is “inactive”.

Regarding `COCCNCCCn1c(C(=O)CF)c(-c2ccc(C)cc2)c2c(N)ncnc21`, the Potency is 4.17 µM (active) in [1], 6610 nM (active) in [2], 11.8 µM (active) in [12] and 0.166 µM (active) in assay [8]. Moreover, the Potency result in assay [3], in [4], in [5], in [6], in [7] and in assay [10] was “inactive” throughout. In assay [11], the activity (max response) was 7.79%.

Take `C[C@@H]1COCCN1c1cc(C2(S(C)(=N)=O)CC2)nc(-c2ccnc3[nH]ccc23)n1` (some centres not stated): the Potency in assay [1] is 1.48 µM (active); in assay [2], 1.18 µM (active) and 2.59 µM (active); in [3] it was 2.95 µM (active); in assay [5], 4.17 µM (active); in assay [7] it was 4.67 µM (active); in [8] it was 1.17 µM (active). Moreover, the Potency in assay [10] is 3.98 µM (active).

Turning to `COc1cc(NS(=O)(=O)c2ccc(N)cc2)nc(OC)n1`, the Potency result in [1], in [2], in assay [3], in assay [4], in assay [5] and in [6] was “inactive” in each case. The Potency entry in assay [7], in assay [8] and in [9] was “inactive” in each case. Further, the activity (max response) in [11] was -1.49%.

In the case of `CCCCCCCCCCCCc1ccc(S(=O)(=O)Nc2nncs2)cc1`, the Potency in [1] was 16.4 µM (active); in [4], 7.43 µM (active); in assay [8], 3.32 µM (active); in [9], 6.62 µM (active). Also, the Potency entry in assay [2], in [3], in [7], in assay [12] and in [10] was “inactive” in each case. Also, in assay [11], the activity (max response) is -13.1%.
